For the assay, the system named is Rolipram. The assay can be described thus: CYP450 and receptor off-target profile – biochemical, Ricerca HitProfilingScreen, selectivity assay for S1P4 agonist project, late-stage follow-up (AID 504400). The conditions noted are these: Ricerca radioligand binding/enzyme panel plus CYP450, at 10 µM, hits give high values.

Structures are written as SMILES. Values without a mark were called inactive. No rule for the calls is given here.

One may read the inhibition as the drop in the measured response relative to a control, in per cent.

`Clc1ccc(OCCOc2ccc(Br)nc2Br)c(Cl)c1`: the inhibition was -3%.

The values are drawn from PubChem BioAssay AID504400 (The Scripps Research Institute Molecular Screening Center, 2011).
